From PubChem
Pf growth 48h – P. falciparum growth inhibition at 48 hours (one generation). P. falciparum luciferase growth in erythrocytes, 48 h. Potency, µM (top dose mostly 28.7 µM), without a hit: at the top dose activity change, negative = inhibition, most hits filed as inhibitors. AID 504832. 5.9% of 310,000 active; further: potency means the concentration at half of the fitted maximal effect; on the % scale 0 is the no-effect control and ±100 the full control effect
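Read-out is firefly luciferase luminescence from an integrated reporter in P. falciparum, so falling signal marks reduced parasite growth. Infected erythrocytes were at 2% hematocrit and 0.1% parasitemia (final) in Albumax-supplemented RPMI 1640.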
HCMV inh – blocks human cytomegalovirus replication. activity change, negative = inhibition, % at 57.5 µM. 4.5% of 410,000 active. HFF cells, HCMV-luciferase reporter, 72 h; hits give low values. AID 1259415; in the data active means activity change below about -60%; inconclusive means no clear call, values can overlap the other calls; inactive means above about -39%; further: on the % scale 0 is the no-effect control and ±100 the full control effect
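Cell-based, HFFs, 1000 cells/well, 16 h 37C; cpds in DMSO + HCMV-luc, MOI 1 PFU/cell; 72 h 37C; OneGlo luminescence after 5 min RT; norm. to buffer vs Salinomycin 10uM.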
Sm TGR block – blocks Schistosoma mansoni thioredoxin glutathione reductase; 3% of 360,000 active; purified TGR, DTNB reduction, TNB absorbance 405 nm; Q962Y6; Potency, µM (titrated, usually from 114 µM), for inactives: at the top dose activity change, negative = inhibition, hits mostly inhibitors; AID 485364; further: potency means the concentration at half of the fitted maximal effect; on the % scale 0 is the no-effect control and ±100 the full control effect; nearly all actives have a fitted effect of over 60% in size
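First, TGR (20 nM dispensed) and NADPH were mixed with compound. Second, a 15 min room-temperature incubation followed. Third, further NADPH and then DTNB were added to start the reaction. Finally, TNB absorbance was monitored kinetically.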
HCV inhibitor – HCV inhibition | 3.4% of 340,000 active | Huh7.5.1 HCVcc-Cre infection, luciferase reporter, 44 h | Potency, µM (doses to about 41.8 µM), inactives show at the highest dose activity change, negative = inhibition, hits mostly inhibitors; further: potency means the concentration at half of the fitted maximal effect; on the % scale 0 is the no-effect control and ±100 the full control effect
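Antiviral activity was scored by luciferase reporter output from cells infected with HCVcc-Cre (~0.5 moi) in presence of compound, 44 h infection period, cells seeded 1,000/well 4 h prior.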
SARS PLP yeast – blocks SARS-CoV papain-like protease in a yeast assay. S. cerevisiae expressing SARS-CoV PLpro, growth rescue. Potency, µM (series often up to 32.9 µM), inactives show at the highest dose activity, positive = growth rescue, most hits filed as activators. 0.19% of 330,000 active; calls by dose curve; further: potency means the concentration at half of the fitted maximal effect; 0% is about no effect; nearly all actives have a fitted effect of over 55% in size
Pf growth 96h – inhibits malaria parasite growth, 96 h; AID 504834; P. falciparum luciferase reporter growth, 96 h; Potency, µM (series often up to 28.7 µM), for inactives: at the top dose activity change, negative = inhibition, most hits filed as inhibitors; 6.9% of 320,000 active; further: potency means the concentration at half of the fitted maximal effect; on the % scale 0 is the no-effect control and ±100 the full control effect
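Two-generation exposure (96 h) targets delayed-death phenotype. Reporter parasites carrying integrated firefly luciferase, in red cells at 2% hematocrit and 0.05% parasitemia final, kept at 37 C, 5% CO2; luminescence loss indicates inhibition.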
Starred values were filed as active, the others as inactive; u = inconclusive; x = no result given; [ ] = another dose, or the depositor's remark. Compounds with a hit are over-represented: about 15% of the library has one in this group of screens. Unless noted, the call rests on the fitted dose curve; in most records, active means well fitted curve in the direction sought with a large enough effect; inconclusive means small, poorly fitted or top-dose-only effect, or another doubt; inactive means no such curve, though single readings can be large; an effect the other way counts as inactive or inconclusive.

SMILES | Pf growth 48h | HCMV inh | Sm TGR block | HCV inhibitor | SARS PLP yeast | Pf growth 96h
O=C1CC2(CCCC2)CC(=O)N1c1ccccc1 | u | 62 | 1% | -1% | 1% | 12µM*
CC(=O)NC(=S)Nc1ccc(NC(=O)c2cccs2)cc1 | u | 19 | -30% | u | -16% | 0%
COc1ccc(-c2nonc2NC(=O)c2ccco2)cc1OC | u | 0 | 0% | 7% | 3% | u
Cc1cccc2cc(/C=C/C(=O)c3ccco3)c(Cl)nc12 | u | 36 | 7.9µM* | 4% | 2% | 31%
O=C(COc1ccc(Br)cc1)Nc1cc(S(=O)(=O)N2CCCCC2)ccc1N1CCCCC1 | -12% | -27 | 6% | u | -3% | 1.9µM*
CC(C)C[C@@H](CN1CCCC1CN1C(=S)NC[C@@H]1Cc1ccc(O)cc1)N1C[C@H](Cc2ccc(O)cc2)N(CCc2ccccc2)C1=S (stereo not given in full) | x | -95* | x | -52% | x | x
Cc1cc(NC(=O)C2CC(=O)N(c3ccccc3C)C2)no1 (stereo not given) | 16% | 0 | -5% | u | 0% | 12µM*
Cc1ccc2c(c1)N(C(=O)C1CCN(S(=O)(=O)c3c(C)noc3/C=C/c3ccccc3F)CC1)CCO2 | x | -14 | -4% | x | x | x
CCOC(=O)Nc1sc(NS(=O)(=O)c2ccccc2)nc1C | 11% | -8 | 50µM* | 12% | 2% | 10%
COc1ccc(/C=C2\Sc3ccc(C(=O)N4CCCC4)cc3N(C)C2=O)cc1OC | 2.3µM* | x | -26% | -15% | -4% | u
Cc1c(O)ccc2c(CN(C)Cc3ccccc3)cc(=O)oc12 | u | -67* | 1% | -21% | -1% | -17%
COc1ccc(C(=O)NC(C(=O)OCC(=O)Nc2sccc2C(N)=O)C(C)C)cc1 (stereo not given) | 12µM* | 0 | -14% | -7% | 5% | -15%
CCCCNC(=O)N1CCCN(c2ccc(C#N)cn2)CC1 | 18% | -65* | 6% | 7% | 1% | u
Cc1csc2ncnc(N3CCN(S(=O)(=O)c4cccc(C(F)(F)F)c4)CC3)c12 | 0% | -92* | 1% | x | u | 4%
COc1ccccc1CNC(=O)C/C(C)=N/NC(=O)Cc1ccc(OC)c(OC)c1 | -3% | -66* | -9% | 26% | 7% | -5%
CN1CCN(c2ccc(NC(=O)COc3ccccc3Cl)cc2)CC1 | 12% | -24 | 2% | u | -4% | -13%
Cc1cc(=O)n2nc(N3CCC(C(=O)NC(C)c4ccccc4)CC3)sc2n1 (stereo not given) | -7% | -6 | 1% | u | -3% | x
CC(=O)Nc1cc(-c2ccc(N3CCN(C)CC3)cc2)cn2c(-c3cccc(C(C)=O)c3)cnc12 | x | 31 | x | x | x | x
COc1ccc(N(C)S(=O)(=O)c2cccc(C(=O)NC3CCCCCC3)c2)cc1 | u | -7 | -6% | u | -1% | u
COc1ccccc1C(=O)Nc1ccc(-c2cc(C(F)(F)F)nn2-c2ccccc2)cc1 | x | -61* | -9% | x | x | x
Cc1ccccc1N/C=C/C(=C(C#N)C#N)N(C)C | -6% | -38 | -29% | 8% | -3% | 2%
Cc1ccc2nc(-c3cccnc3)cc(C(=O)N3CCN(c4ccc([N+](=O)[O-])cc4)CC3)c2c1 | 10µM* | -33 | -4% | u | -1% | -32%
Cc1ccc(Cn2c(CNC(=O)c3cccc(C)c3)nc3ccccc32)cc1 | x | -21 | 6% | x | x | x
Cc1ccc2c(CC(=O)Nc3nc(C)cs3)coc2c1 | 5% | -7 | 0% | 13% | -1% | 5%
CCC(c1nnnn1Cc1ccc2c(c1)OCO2)N1CCN(c2ccc(F)cc2)CC1 (stereo not given) | x | -35 | -2%[11.4 µM] | -9% | -3% | x
SMILES | Pf growth 48h | HCMV inh | Sm TGR block | HCV inhibitor | SARS PLP yeast | Pf growth 96h
Cc1cccc(C)c1NC(=O)C(CCc1ccccc1)N(C(=O)c1ccc(F)cc1)c1ccccc1F (stereo not given) | x | -70* | x | x | x | x
O=C(CCn1cccc1)NCCc1ccc(Cl)cc1 | 6% | -10 | -34% | -5% | -9% | 10µM*
CCOC(=O)c1oc2ccc(Br)cc2c1COC(=O)C1=COCCO1 | 35% | -24 | -3% | 25µM* | 1% | 3%
COCCn1nnnc1C(C(C)C)N1CCOCC1 (stereo not given) | -1% | 6 | 0% | 5% | -6% | 8.3µM*
Cc1ccc(Cl)cc1NS(=O)(=O)c1ccc2c(c1)NC(=O)CCS2 | x | -6 | -5% | x | x | x
CN[C@H]1C[C@H]2c3[nH]c4ccc(-c5ccc(OC)cc5)cc4c3CCN2C(=O)[C@H]1[C@H](C)O | x | -103* | x | x | x | x
Cc1ccc(C(=O)COC(=O)C(CC(C)C)NC(=O)C2CCC(C)CC2)cc1 (stereo not given) | x | 10 | -2% | x | x | x
CCCc1cc(NCCCO)n2c(nc3ccccc32)c1C#N | u | 66 | 13% | u | 0% | 3.3µM*
CC(C)(C)OC(=O)N1CCC(CC2CC(c3cccc(Br)c3)=NO2)(C(=O)NCC2CCCCC2)CC1 (stereo not given) | u | -28 | 16% | -2% | 1% | u
Cc1ccc(-c2cc(C(=O)N3CCN(S(=O)(=O)c4ccc(Br)s4)CC3)[nH]n2)c(C)c1 | x | 6 | 2% | x | x | x
CN1CCN(C(=O)c2cc3nc(-c4ccco4)cc(C(F)(F)F)n3n2)CC1 | -5% | -5 | -2% | -20% | 1% | 3%
COc1ccc2cc(C(N)=O)/c(=N\NC(=O)c3ccccc3)oc2c1 | 26% | 23 | 5% | -5% | 1% | 39%
COc1ccc(OC)c(NC(=O)C(C)n2c(=O)c(-c3ccccc3NC(C)=O)nc3ccccc32)c1 (stereo not given) | x | -2 | -5% | x | x | x
COC(=O)C1=C(O)/C(=C/c2cccc(OC)c2O)N=C1C | 72% | u | 2% | 10% | -1% | 38%
COc1ccc(CCNCC(O)COc2cccc(Br)c2)cc1OC (stereo not given) | u | -33 | -27% | 10% | -1% | 9.3µM*
CCCCC(=O)N1C/C=C\C(c2ccc(OC)cc2)N(Cc2ccc(F)cc2)C(=O)[C@H]1Cc1ccccc1 (stereo not given in full) | 12µM* | x | u | u | -7% | 10µM*
CC(=O)Nc1ccc(NC(=O)C2CCN(S(=O)(=O)c3ccc4c(c3)CCCC(=O)N4)CC2)cc1 | x | 16 | 5% | x | x | x
COc1ccc(NC(=O)Nc2cccc(OC)c2)cc1 | x | -21 | x | -19% | x | x
